{
  "source": "PubChem BioAssay (NCI)",
  "note": "Compounds without any hit were thinned out: in the full panel of roughly 83,000, 20% have a hit.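 Assay: single dose, 48 h. Readout: percent growth (0 = no net growth; negative = cell death). Active: <10.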 A number with no mark means an inactive call. Active and inactive are the calls of the source.",
  "data": [
    {"test_system": "MDA-MB-468 breast", "experiment": "NCI-60 one-dose screen, 48 h (100 = growth as untreated, 0 = no growth, -100 = all killed)", "details": "10 µM unless noted", "values": [
      {"compound": "Cc1ccc2c(n1)C(=O)C(Cl)=C(Nc1cccc(C)c1C)C2=O", "growth": "-63.3% (active)"},
      {"compound": "C=C1C(=O)O[C@H]2[C@H]1CC/C(C(=O)NCCCCCCCCNC(=O)/C1=C/CC[C@@]3(C)O[C@H]3[C@H]3OC(=O)C(=C)[C@@H]3CC1)=C\\CC[C@@]1(C)O[C@@H]21", "growth": "35.7%"},
      {"compound": "CCN1C(=O)N(CC)C2C1NN=c1s/c(=C3\\C(=O)N(CC(C)(C)C)c4ccccc43)c(=O)n12", "note": "(stereo not drawn)", "growth": "18%"},
      {"compound": "COc1cccc(NC(=O)c2cccc(-c3cc(=O)c4c(OC)c(OC)c(OC)cc4o3)c2)c1", "growth": "79%"},
      {"compound": "O=C(CCCCCCNC(=O)c1csc(Br)n1)NO", "growth": "26.6%"},
      {"compound": "O=C(O)/C=C\\C(=O)N1C/C(=C\\c2ccccc2Cl)C(=O)/C(=C/c2ccccc2Cl)C1", "growth": "-75.2% (active)"},
      {"compound": "CCCN1CCN(c2ccc3nc(-c4ccc5nc(-c6ccc(C(F)(F)F)cc6)[nH]c5c4)[nH]c3c2)CC1", "growth": "-63.6% (active)"},
      {"compound": "C#CC#CC#CC#CC#CC#CC#CC#CC[C@H]1OC[C@@H](COC(=O)O[C@@H](C(=O)O[C@H]2C[C@@]3(O)[C@@H](OC(=O)c4ccccc4)[C@@H]4[C@]5(OC(C)=O)CO[C@@H]5C[C@H](O)[C@@]4(C)C(=O)[C@H](OC(C)=O)C(=C2C)C3(C)C)[C@@H](NC(=O)c2ccccc2)c2ccccc2)O1", "growth": "14.2%"},
      {"compound": "c1ccc2nc(Cn3cc[n+](Cc4ccc5ccccc5n4)c3)ccc2c1", "growth": "1.53% (active)"},
      {"compound": "COc1ccc2c(c1)c1nc3cc(C)c(C)cc3nc1n2CCN(C)C", "growth": "-2.58% (active)"},
      {"compound": "N#Cc1cnn(-c2nc3c(Cl)cccc3s2)c1N", "growth": "85.3%"},
      {"compound": "COc1ccc(/C=C2\\C=C(c3ccccc3)N(CCc3ccccc3)C2=O)cc1OC", "growth": "44%"},
      {"compound": "O=Nc1c(-c2c(O)[nH]c3ncccc23)[nH]c2ccccc12", "growth": "28.4%"},
      {"compound": "Nc1ccc2ccccc2c1-c1c(N)ccc2ccccc12", "growth": "11.8%"},
      {"compound": "COc1c(C)c2c(c(O)c1C/C=C(\\C)CCC(=O)O)C(=O)OC2", "growth": "37.9%"},
      {"compound": "Oc1ccc(Nc2ccc3ccccc3c2)cc1", "growth": "30.5%"},
      {"compound": "O=C(N/N=C\\c1ccc(F)cc1)c1ccc2nc(-c3ccc(Br)cc3)[nH]c2c1", "growth": "34.7%"},
      {"compound": "O=S(=O)(Nc1cc(Cl)cc(Cl)c1)c1ccc(-c2cnc(C3CC3)o2)cc1", "growth": "2.06% (active)"},
      {"compound": "COC(=O)[C@]12CC[C@@H](C)[C@H](C)[C@@H]1C1=CC[C@@H]3[C@@]4(C)C(C=O)=C[C@@](C)(COC(C)=O)C4=CC[C@@]3(C)[C@]1(C)CC2", "growth": "-3.02% (active)"},
      {"compound": "CC/C(=C(/c1ccc(OCCN(C)C)cc1)c1ccc(OC(=O)CCCCCCCCC(=O)c2c(C)[nH]c(/C=C3\\N=C(c4ccc[nH]4)C=C3OC)c2C)cc1)c1ccccc1", "growth": "53.4%"},
      {"compound": "COc1ccc2c(c1)C(C)Cc1c(Cl)nc(C)nc1N2C", "note": "(stereo not drawn)", "growth": "25.8%"},
      {"compound": "Cn1cc(-c2csc(-c3cn(C)c4ccc(Br)cc34)n2)c2cnccc21", "growth": "-68.4% (active)"},
      {"compound": "CC(O)c1ncc(/C=C2\\SC(=S)N(Cc3ccccc3)C2=O)s1", "note": "(stereo not drawn)", "growth": "65.6%"},
      {"compound": "COc1ccc(N=Nc2cc(OC)c(OC)c(OC)c2)cc1", "growth": "80.9%"},
      {"compound": "CC/C(=C(/c1ccc(OCCN(C)C)cc1)c1ccc(OC(=O)CCC(=O)c2c(C)[nH]c(/C=C3\\N=C(c4ccc[nH]4)C=C3OC)c2C)cc1)c1ccccc1", "growth": "53.4%"},
      {"compound": "CCCNNC(=O)c1ccc(-c2ccc(NC(=O)CCCCCCC(=O)N[C@H](C(=O)N3C[C@H](O)C[C@H]3C(=O)N[C@@H](C)c3ccc(-c4scnc4C)cc3)C(C)(C)C)cc2)cc1", "growth": "-10.1% (active)"},
      {"compound": "O=C(Nc1ccc(-n2ccc3c(NC(=O)c4ccccc4)ncnc32)cc1)c1cccc(C(F)(F)F)c1", "growth": "58.6%"},
      {"compound": "CNCCNc1nc2ccccc2c2c(=O)c3cc(F)ccc3sc12", "growth": "51.6%"},
      {"compound": "Clc1cccc(/C=N/Nc2nc(N/N=C/c3cccc(Cl)c3Cl)nc(N3CCCCC3)n2)c1Cl", "growth": "92.8%"},
      {"compound": "Cc1ccc(/C=N\\NC(=O)c2[nH]c3ccc(F)cc3c2-c2ccccc2)cc1", "growth": "-14.5% (active)"},
      {"compound": "CCSC1=CC(=O)c2ccccc2C1=O", "growth": "-88.1% (active)"},
      {"compound": "CC(=O)c1c(Nc2ccc(F)c(F)c2F)[nH]c2c(F)cc(F)cc2c1=O", "growth": "-21.9% (active)"},
      {"compound": "COc1cc(-c2cc(/C=C/C(=O)c3ccc(F)c(F)c3)[nH]n2)cc(OC)c1OC", "growth": "33.8%"}
    ]}
  ]
}
